# A selection: hits, their analogues and other compounds. The true share with any hit is near 4.3%.
# GRIN3A LBD mod = NR3A (human) ligand-binding domain modulation; NR3A LBD differential scanning fluorimetry, Tm shift; 0% = protein alone, 100% = glycine-bound protein; Tm shift relative to glycine control, % at 25 µM; hit rate 2.5% among 340,000; AID 1259313;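 active = melting temperature shift of at least 10% of the positive control shift, at one fixed dose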
# FAS TE block = inhibitors of human fatty acid synthase thioesterase domain | P49327 | recombinant FAS-TE, OMFH fluorogenic substrate, fluorescence endpoint | inhibition, % at 15 µM | hit rate 0.67% among 360,000 | AID 602261;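 active = compounds whose normalised, plate-corrected inhibition of enzyme fluorescence in the single-dose primary screen is 50% or more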
# Target sequence (P49327 whole entry, looked up, the tested form may be a part): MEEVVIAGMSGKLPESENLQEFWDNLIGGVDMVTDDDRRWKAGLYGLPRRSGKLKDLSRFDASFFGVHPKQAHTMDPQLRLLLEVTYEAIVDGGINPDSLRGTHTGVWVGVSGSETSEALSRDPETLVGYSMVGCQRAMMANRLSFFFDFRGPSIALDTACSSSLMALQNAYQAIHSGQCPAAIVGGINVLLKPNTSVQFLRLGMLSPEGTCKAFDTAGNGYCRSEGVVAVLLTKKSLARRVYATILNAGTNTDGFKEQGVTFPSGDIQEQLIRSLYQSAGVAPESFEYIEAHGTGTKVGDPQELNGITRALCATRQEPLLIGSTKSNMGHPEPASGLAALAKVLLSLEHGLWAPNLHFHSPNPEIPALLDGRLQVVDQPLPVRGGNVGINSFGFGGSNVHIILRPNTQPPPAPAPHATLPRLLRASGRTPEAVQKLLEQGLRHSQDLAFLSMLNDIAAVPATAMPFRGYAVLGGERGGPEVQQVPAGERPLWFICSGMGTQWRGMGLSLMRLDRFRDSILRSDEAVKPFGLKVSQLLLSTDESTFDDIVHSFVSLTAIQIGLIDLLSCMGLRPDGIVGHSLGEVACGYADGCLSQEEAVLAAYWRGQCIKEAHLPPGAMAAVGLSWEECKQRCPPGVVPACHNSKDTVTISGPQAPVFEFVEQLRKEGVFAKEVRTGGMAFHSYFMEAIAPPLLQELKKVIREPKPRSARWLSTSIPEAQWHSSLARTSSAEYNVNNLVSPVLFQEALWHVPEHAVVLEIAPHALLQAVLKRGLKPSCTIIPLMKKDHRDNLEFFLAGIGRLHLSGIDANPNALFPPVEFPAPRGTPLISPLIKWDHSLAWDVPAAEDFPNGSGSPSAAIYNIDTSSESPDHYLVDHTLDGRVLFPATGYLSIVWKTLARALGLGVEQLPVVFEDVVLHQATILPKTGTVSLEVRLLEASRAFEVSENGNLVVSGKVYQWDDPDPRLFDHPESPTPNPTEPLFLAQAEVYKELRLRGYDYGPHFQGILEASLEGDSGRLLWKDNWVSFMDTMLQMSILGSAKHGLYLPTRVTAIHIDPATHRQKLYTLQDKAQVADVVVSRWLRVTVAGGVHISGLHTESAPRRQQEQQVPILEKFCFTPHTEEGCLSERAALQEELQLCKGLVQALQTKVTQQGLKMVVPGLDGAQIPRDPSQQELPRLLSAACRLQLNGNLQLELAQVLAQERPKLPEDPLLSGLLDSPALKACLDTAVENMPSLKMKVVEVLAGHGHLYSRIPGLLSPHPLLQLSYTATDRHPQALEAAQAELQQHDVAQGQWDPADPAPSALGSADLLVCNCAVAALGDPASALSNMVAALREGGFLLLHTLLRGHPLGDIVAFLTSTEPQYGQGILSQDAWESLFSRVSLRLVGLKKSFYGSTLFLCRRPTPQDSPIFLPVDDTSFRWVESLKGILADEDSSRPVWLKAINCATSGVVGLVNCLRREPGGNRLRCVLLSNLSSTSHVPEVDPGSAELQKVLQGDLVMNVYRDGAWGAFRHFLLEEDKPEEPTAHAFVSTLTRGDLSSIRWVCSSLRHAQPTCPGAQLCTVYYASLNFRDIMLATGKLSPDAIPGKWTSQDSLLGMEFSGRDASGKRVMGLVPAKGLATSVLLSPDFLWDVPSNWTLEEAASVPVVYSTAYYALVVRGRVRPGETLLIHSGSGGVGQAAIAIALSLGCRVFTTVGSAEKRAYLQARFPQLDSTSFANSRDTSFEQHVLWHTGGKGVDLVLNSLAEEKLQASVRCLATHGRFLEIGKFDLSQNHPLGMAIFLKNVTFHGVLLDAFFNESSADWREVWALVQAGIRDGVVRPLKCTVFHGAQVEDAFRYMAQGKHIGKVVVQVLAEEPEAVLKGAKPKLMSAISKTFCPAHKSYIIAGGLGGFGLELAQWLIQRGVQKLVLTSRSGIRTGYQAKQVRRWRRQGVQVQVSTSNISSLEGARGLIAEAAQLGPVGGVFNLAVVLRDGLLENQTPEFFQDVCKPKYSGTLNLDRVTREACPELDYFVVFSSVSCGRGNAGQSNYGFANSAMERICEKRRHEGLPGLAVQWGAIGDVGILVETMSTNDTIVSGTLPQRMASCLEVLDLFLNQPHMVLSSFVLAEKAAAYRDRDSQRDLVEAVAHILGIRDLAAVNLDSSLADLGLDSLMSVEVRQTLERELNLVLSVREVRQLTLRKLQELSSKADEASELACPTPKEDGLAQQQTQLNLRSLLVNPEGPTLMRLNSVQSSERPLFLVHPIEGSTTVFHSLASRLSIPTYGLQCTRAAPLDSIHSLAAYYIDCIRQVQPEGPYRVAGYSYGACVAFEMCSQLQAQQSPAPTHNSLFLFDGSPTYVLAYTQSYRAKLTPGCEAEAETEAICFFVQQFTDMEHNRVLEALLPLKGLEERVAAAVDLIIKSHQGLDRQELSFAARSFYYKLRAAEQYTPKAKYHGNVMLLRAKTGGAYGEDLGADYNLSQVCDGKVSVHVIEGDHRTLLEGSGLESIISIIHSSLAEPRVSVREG
# NadD inh = NadD (S. aureus) enzyme inhibition; inhibition, % at 20 µM; hit rate 0.78% among 360,000; purified NadD enzyme, colorimetric absorbance read-out; in the data active = inhibition above about 26%
# rCAG RNA binder = binds r(CAG) RNA repeats; hit rate 1.3% among 370,000; AID 651821; inhibition, % at 3 µM; r(CAG) RNA repeat, TO-PRO-1 dye displacement fluorescence;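 active = inhibition above the plate cutoff, the mean of all test compounds on that plate plus 3 SD, cut at about 35% in these data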;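 also: higher means more dye released from RNA so lower well fluorescence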
# rCAG bind conf = r(CAG) RNA repeat binding, confirmation | shares compounds with rCAG RNA binder | TO-PRO-1 dye displacement fluorescence | inhibition, % at 3 µM | hit rate 70% among 4,300 | AID 652065;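 active = inhibition above a per-plate cutoff, the mean inhibition of sample wells plus 3 SD, cut at about 35% in these data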;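 also: loss of TO-PRO-1 fluorescence as compound displaces dye from 1x1 AA loop RNA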
# dCAG dye counter = counter-screen for rCAG RNA binders: DNA CAG dye complex inhibitors; shares compounds with rCAG RNA binder; d(CAG) DNA oligo TO-PRO-1 dye displacement, fluorescence; inhibition, % at 3 µM; hit rate 94% among 4,300;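 active = inhibition above its plate's cutoff, the mean test-well inhibition plus 3 SD, cut at about 4.8% in these data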;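 also: hits displace the dye from DNA and so lower well fluorescence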
# dCAG dye DR = DNA CAG dye complex inhibition, dose response counter-screen | IC50, µM | AID 686960 | shares compounds with rCAG RNA binder | DNA CAG/GTC duplex TO-PRO-1 dye displacement fluorescence | hit rate 20% among 250; in the data active = IC50 below about 10 µM
# Numbers stand for hits; - = inactive; . = no result shown.
SMILES,GRIN3A LBD mod,FAS TE block,NadD inh,rCAG RNA binder,rCAG bind conf,dCAG dye counter,others
Cn1nc(C(=O)NCc2ccccc2Cl)c2c1-c1ccccc1S(=O)(=O)C2,-,-,-,-,.,.,
COc1ccc(C(=O)Nc2ccccc2C(=O)Nc2ccccc2C(=O)O)cc1,-,-,-,78,77,40,
O=C(Nc1cc(S(=O)(=O)N2CCCCC2)ccc1O)c1ccccc1NS(=O)(=O)c1ccc(F)c(F)c1,28,-,-,85,88,64,
O=C(Nc1cccc(C(F)(F)F)c1)Nc1ccc(N2CCCC2)c(S(=O)(=O)Nc2ccccc2Cl)c1,30.1,-,-,46.5,-,17.6,
COC(=O)C1CCN(C(=O)C2CC(=O)N(c3ccc(OC)cc3)C2c2ccc(OC)cc2)CC1 (configuration not stated),.,.,.,-,.,.,
O=S1(=O)c2ccc(Br)cc2OC[C@H](Cc2ccccc2)N1Cc1cn(CCC2OCCCO2)nn1,.,.,.,-,.,.,
CCCN(CCC)S(=O)(=O)c1ccc(NS(=O)(=O)c2ccc(F)cc2)cc1,-,-,-,46,35,8.4,
COc1cc(/C=C2\SC(=S)N(CC(=O)O)C2=O)ccc1OS(=O)(=O)c1ccc(C)cc1,-,-,-,81,86,56,
O=C(/C=C/c1ccccc1)NC(NC(=S)Nc1ccc(C(=O)O)cc1)C(Cl)(Cl)Cl (configuration not stated),13.1,-,-,65.2,56.2,13.9,
CC(O)CNc1nc2c(c(=O)n(Cc3cccc(Cl)c3)c(=O)n2C)n1C (configuration not stated),-,-,-,-,.,.,
COc1cc(-c2cc(C(=O)Nc3cc(S(=O)(=O)N4CCOCC4)ccc3O)c3ccccc3n2)cc(OC)c1OC,-,-,-,72,74,35,
CCCCCCOC(=O)Nc1ccc(S(=O)(=O)Nc2cccc([N+](=O)[O-])c2)cc1,30,-,-,45,46,14,
COc1cc(/C=C2\SC(=S)N(NC(=O)c3ccccc3O)C2=O)ccc1O,10.6,-,-,55.3,-,12.7,
COc1cccc(/C=C2\SC(=S)N(C(Cc3ccccc3)C(=O)O)C2=O)c1 (configuration not stated),-,-,-,69,78,31,dCAG dye DR=-
CN(C)CCN(C(=O)c1ccc2ccccc2c1)c1nc2ccc(Br)cc2s1,-,-,-,-,.,.,
CC1CCN(c2ccc(C(=O)O)cc2NS(=O)(=O)c2cccc3cccnc23)CC1,.,.,.,36,-,7.2,
O=C(CSc1ccsc1[N+](=O)[O-])Nc1cccc(F)c1,20,-,-,35,-,12,
CCCCCCCCN1C(=O)[C@@H](CC(=O)NCC23CC4CC(CC(C4)C2)C3)C[C@@]2(C(=O)OC)C1=C[C@H](C(C)C)O[C@@H]2C1CC1,.,.,.,-,.,.,
N#Cc1cccc(NC(=O)COC(=O)c2cc(S(=O)(=O)Nc3ccccc3Cl)ccc2O)c1,18.5,-,-,52.0,45.1,15.4,
CCCCCCCCN1CCS(=O)(=O)N(Cc2ccc(F)cc2)C(C(=O)OC)C1 (configuration not stated),.,.,.,-,.,.,
COC(=O)c1cc(-c2ccc3ccccc3c2)c(=O)n2c1CCC2,.,.,.,-,.,.,
CCCN1CCCCC(NC(=O)c2ccc3ccccc3c2)C1=O (configuration not stated),.,.,.,-,.,.,
O=C(O)C(=Cc1ccncc1)c1cccc2ccccc12,.,-,-,-,.,.,
COc1ccc(CN(CCN2CCOCC2)C(=O)c2cc(Cl)ccc2F)cc1OC,.,.,.,-,.,.,
CCOC(=O)CC[C@@H]1CC[C@]2(CCCN(C(=O)c3ccno3)C2)O1,.,.,.,-,.,.,
SMILES,GRIN3A LBD mod,FAS TE block,NadD inh,rCAG RNA binder,rCAG bind conf,dCAG dye counter,others
CCOc1ccc(NC(=S)Nc2ccc(OCC)cc2)cc1,-,-,-,-,.,.,
COc1cccc(CCNC(=O)CCc2nc(-c3ccccc3F)no2)c1,.,.,.,-,.,.,
O=C(N/N=C/c1ccccc1C(=O)O)c1cccc(S(=O)(=O)Nc2cc(Cl)ccc2Cl)c1,-,-,-,49,-,6.8,
O=C(OCc1nc2ccccc2s1)c1ccccc1O,-,-,-,-,.,.,
CC1(C(=O)NS(=O)(=O)Cc2cccc(Cl)c2)CCN1C(=O)Cc1ccc(-c2ccccc2)cc1 (configuration not stated),.,-,-,72,70,29,dCAG dye DR=-
CC1=C(C#N)C(=O)NC(=O)/C1=C\c1ccc(-c2ccc(C)cc2[N+](=O)[O-])o1,-,-,-,43,73,34,dCAG dye DR=5.1
CC1CN(C(=O)c2cccc(S(=O)(=O)Nc3cc(Cl)ccc3Cl)c2)CC(C)O1 (configuration not stated),-,-,-,41,-,5.5,
CC(C)CS(=O)(=O)C1=NN2C(=N)/C(=C\c3ccc(OC(=O)c4ccco4)cc3)C(=O)N=C2S1,-,-,-,80.6,86.8,66.2,
O=C(NN1C(=O)/C(=C/c2ccc(O)c([N+](=O)[O-])c2)SC1=S)c1ccccc1Cl,-,-,-,38.9,-,5.5,
O=C(Nc1nc2ccccc2s1)c1cccc(S(=O)(=O)N2CCc3ccccc32)c1,-,-,-,-,.,.,
O=c1[nH]n2c(=O)c3c([nH]c2c1N=Nc1cccc(Cl)c1)CCCC3,-,-,-,75,85,48,
Cc1nc2ccccc2c(=O)n1/N=C/c1ccc(O)c(O)c1O,-,-,33,44,51,19,
COc1cc(C=C2C(=O)C=CC2=O)ccc1O,.,-,-,73,-,5.4,
Cc1ccc([N+](=O)[O-])cc1S(=O)(=O)Nc1cccc(S(=O)(=O)Nc2ccccc2C(=O)O)c1,-,-,-,46,38,9.3,
COc1cc([N+](=O)[O-])c(OC)cc1Nc1ccccc1C(=O)O,.,.,.,-,.,.,
O=C(/C=C/c1ccc(Cl)cc1)NC(=S)Nc1ccccc1C(=O)O,-,-,-,34.9,-,9.1,
COc1ccc(C2=CCN(C)C(=O)N2c2ccc([N+](=O)[O-])cc2)cc1,.,.,.,-,.,.,
Cc1cccc(NC(=O)c2nc[nH]c2C(=O)Nc2cccc(C)c2)c1,-,-,-,-,.,.,
CCOC(=O)c1c(NS(=O)(=O)Cc2ccccc2)sc2c1CCCC2,-,-,-,44.6,63.8,20.9,dCAG dye DR=-
C[C@H](CO)N1C[C@H](C)[C@H](CN(C)C(=O)Nc2cccc(F)c2)OCc2cnnn2CCCC1=O,.,.,.,-,.,.,
COC(=O)[C@]12C[C@H](CC(=O)NCc3ccc(OC)c(OC)c3)C(=O)N(Cc3ccco3)C1=C[C@H](COCc1ccccc1)O[C@@H]2C,.,.,.,-,.,.,
CCCCN1C(=O)N2Cc3cc(OC)ccc3C2CS1(=O)=O (configuration not stated),.,.,.,-,.,.,
O=C(Nc1ccc(C(F)(F)F)cc1-c1ccccc1)c1ccccc1,-,-,-,-,.,.,
O=C(O)c1cccc(NC(CNS(=O)(=O)c2ccc(Cl)cc2)c2ccccc2)c1 (configuration not stated),-,-,-,43.0,36.5,11.3,
